The entries come from a sample that favours hits as a whole.
Pf Dd2 inh = blocks in vitro growth of P. falciparum Dd2; P. falciparum Dd2 growth, SYBR Green, 72 h; Potency, µM (doses to about 28.9 µM), for the others: at the top dose activity, negative = inhibition, usual class: inhibitors; actives 4.3% (n = 120,000); AID 1347417; active means well fitted inhibition curve with a large enough effect;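 further: plate controls were DMSO vehicle for no effect and reference drug for full effect; nearly all actives have a fitted effect of over 65% in size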
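Readout: SYBR Green fluorescence, 485 nm excitation, 535 nm emission, after ~16 h lysis at 37C. Before that, Dd2-infected red cells (2.5% hematocrit) grew 72 h with compound, 29 uM top final concentration.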
Active calls of the source: *; i = inactive; [ ] = another dose, or the depositor's remark. Potency means the concentration at half of the fitted maximal effect.

SMILES	Pf Dd2 inh
O=C(CN1C(=O)NC2(CCS(=O)(=O)CC2)C1=O)Nc1ccccc1	18.5%
COCCN1CCC(N2CCN(C(=O)C3CCCC3)CC2)C1=O (stereo not given)	12.8%
COc1ccc(OC)c(CNC(=O)CC2CCOCC2)c1	7.3%
O=C(NC1CCN(c2cnn(Cc3ccccc3)c(=O)c2)CC1)c1ccsc1	10µM*
CCN(CC)C(=O)N1CCCC(c2nc(-c3ccccc3)no2)CCNC(=O)CC1 (stereo not given)	i
COc1ccc(CN2C[C@@H](CO)[C@H](C3CCN(C(C)=O)CC3)C2)cc1OC	40.7%
CN1CCN(Cc2ccc(Nc3cnc4ccc(-c5ccccc5)nn34)cc2)CC1	2.24µM*
COc1ccccc1C(=O)N1CCCCCC1c1nnc(-c2ccccc2)o1 (stereo not given)	-2.3%
Cc1ccc2nc(-c3cc(NC(=O)/C=C/c4ccccc4)ccc3Cl)oc2c1	11.2µM*
O=C(C1CCCN(c2cnn(Cc3ccccc3)c(=O)c2)C1)N1CCCC1 (stereo not given)	i
CN1CCC(N2CCN(S(=O)(=O)c3ccccc3C(F)(F)F)CC2)C1=O (stereo not given)	-14.8%
Cc1cccc(Nc2nnc(-c3ccc(C)c(S(=O)(=O)NCC4CCCO4)c3)c3ccccc23)c1 (stereo not given)	4.47µM*
CC(C)CC(=O)N1[C@H]2CC[C@@H]1c1cnc(-c3ccc(F)cc3)nc1C2	i
O=C(c1ccncc1)N1CCC2(CC1)NCCc1c2[nH]c2ccccc12	i
O=C(NCc1nnc2ccc(-c3ccc(Cl)cc3)nn12)c1ccco1	i
CSc1ncccc1C(=O)N1CCC2(CCCN(CC3CC3)C2=O)C1 (stereo not given)	1.5%
COc1ccc(S(=O)(=O)NCC2Cn3cccc3C(=O)N2C)cc1 (stereo not given)	-5.6%
O=C(O)c1ccc2c(c1)N(S(=O)(=O)c1ccccc1F)CC2	28.2%
COc1ccc(NC(=O)OC[C@H]2C[C@@H]3CCN2C[C@@H]3c2cc(C3CCCC3)nc(-c3ccncc3)n2)cc1	1.78µM*
CCNC(=O)N1[C@H]2CC[C@@H]1c1cnc(-c3ccccc3)nc1C2	-20.6%
CN(CCCNC(=O)c1cc2c(=O)n(C)c3ccccc3c2s1)Cc1ccccc1	10µM*
CC(=O)c1ccc(NC(=O)O[C@@H]2CO[C@H]3[C@@H]2OC[C@@H]3NC(=O)Nc2ccc(Oc3ccccc3)cc2)cc1	i
O=C1Cc2c(-c3cccc4ccccc34)n[nH]c2CN1CCOc1ccccc1	i
CC(=O)c1ccc(NC(=O)OC[C@H]2C[C@@H]3CCN2C[C@@H]3c2cc(-c3cccs3)nn2C)cc1	-25.0%
CN(Cc1cccc(C(F)(F)F)c1)C(=O)Nc1ccc(Cl)cc1	-11.2%
SMILES	Pf Dd2 inh
CCC1(O)CCC12CCN(C(=O)c1cc(C)n(C)n1)CC2 (stereo not given)	-11.9%
O=C1[C@@H]2C[C@@H](O)CN2C2(CN(Cc3c[nH]c4ccccc34)C2)C(=O)N1Cc1ccccc1F	-5.9%
CCOCc1nc(C2CCCN(C(=O)Cc3ccc(OC)cc3)C2)no1 (stereo not given)	8.9%
Cc1ccc(NC(=O)Nc2ccc(C)n(CC(=O)NCCC(C)C)c2=O)cc1	i
COc1ccccc1-c1cc([C@H]2CN3CC[C@H]2C[C@@H]3COC(=O)Nc2cccc(C(C)=O)c2)nc(C)n1	-3.9%
O=C1COCC2(CN1)CN(c1ccc(Oc3ccccc3)cc1)C2	i
COCCNC(=O)c1nc(-c2cccc(C(F)(F)F)c2)c2cnccn12	10µM*
O=C(NCCc1cccs1)C1CCCN(c2cnn(Cc3ccccc3)c(=O)c2)C1 (stereo not given)	-28.0%
COCCNC(=O)c1ccc(Cn2c(SCC(N)=O)nc3ccccc3c2=O)cc1	-26.8%
COC1CCC12CCN(C(=O)c1cc(C)n(C)n1)CC2 (stereo not given)	13.0%
O=c1[nH]c(N2CCOCC2)nc2c1CCN(Cc1ccccc1Br)CC2	1.26µM*
Cc1nc2cccnc2n1CC1CCCN(S(=O)(=O)c2cc(F)ccc2F)C1 (stereo not given)	i
O=C(NCc1ccccn1)c1ccc(N2CC3CC(C2)[C@H]2CCCC(=O)N2C3)nc1 (stereo not given in full)	2.0%
Cc1ccc(Cn2c(CN3CCC(C(=O)NCc4ccccc4C)CC3)cc3ccccc32)cc1	-10.1%
CCOc1ccc2oc(=O)cc(CN3CCN(Cc4ccc(C)cc4)CC3)c2c1	i
CS(=O)(=O)N1CCC(NC(=O)CCc2cc3n(n2)CCCNC3)CC1	0.6%
CCOC(=O)N1CCC(NC(=O)c2cnn(-c3cccc(Cl)c3C)c2C2CCN(C(=O)OC(C)(C)C)CC2)CC1	i
CSc1ccc(NC(=O)c2nnn3c2COC(c2ccc(C)cc2)C3)cc1 (stereo not given)	-25.7%
CC1(C)CN(C(=O)c2ncc(F)cc2F)CCC1(O)CN1CCOCC1 (stereo not given)	11.4%
COc1ccc(CNC(=O)N2[C@H]3CC[C@@H]2c2cnc(-c4ccccc4)nc2C3)cc1	11.2µM*

Source: PubChem BioAssay
